Sm TGR block: qHTS Assay for the Inhibitors of Schistosoma Mansoni Peroxiredoxins; Schistosoma mansoni thioredoxin glutathione reductase (TGR), Q962Y6; purified TGR, DTNB reduction, TNB absorbance 405 nm; Potency, µM (highest dose often 114 µM), hits mostly inhibitors; 3% of 360,000 active; AID 485364, 2010; further: nearly all actives have a fitted effect of over 60% in size
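Kinetic colorimetric format: TGR-catalysed, NADPH-driven DTNB reduction monitored via TNB absorbance. Enzyme dispensed at 20 nM; compound exposure 15 min at room temperature before reaction start.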
Pf growth 48h: Primary qHTS for delayed death inhibitors of the malarial parasite plastid, 48 hour incubation; Potency, µM (titrated, usually from 28.7 µM), hits mostly inhibitors; AID 504832, 2011; 5.9% of 310,000 active; P. falciparum luciferase growth in erythrocytes, 48 h
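Parasite viability was followed by luminescence of a genomically integrated firefly luciferase. Cultures held 0.1% parasitemia at 2% hematocrit (final), incubated under 5% CO2 at 37 C.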
AmpC inh no detg: qHTS Inhibitors of AmpC Beta-Lactamase (assay without detergent); 0.52% of 330,000 active; AID 485341, 2010; Potency, µM (top dose mostly 57.1 µM), usual class: inhibitors; AmpC nitrocefin hydrolysis, absorbance 480 nm, 0.0001% Triton; further: nearly all actives have a fitted effect of over 20% in size
Target sequence (P00811 whole entry, looked up): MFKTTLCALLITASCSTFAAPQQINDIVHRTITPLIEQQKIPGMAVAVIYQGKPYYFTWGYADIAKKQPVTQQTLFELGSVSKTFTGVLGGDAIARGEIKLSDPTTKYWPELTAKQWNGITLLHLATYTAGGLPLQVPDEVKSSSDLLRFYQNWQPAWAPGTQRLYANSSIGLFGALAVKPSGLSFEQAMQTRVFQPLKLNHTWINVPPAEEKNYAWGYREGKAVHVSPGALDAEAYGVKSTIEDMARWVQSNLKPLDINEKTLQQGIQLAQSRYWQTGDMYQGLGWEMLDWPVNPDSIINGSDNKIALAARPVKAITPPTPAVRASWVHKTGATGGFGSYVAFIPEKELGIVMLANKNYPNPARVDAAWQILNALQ
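AmpC (5.3 nM in the dispensed reagent) in 20 mM phosphate pH 7.0 with 0.01% (detergent screen) or 0.0001% Triton X-100 was preincubated with compounds for 15 min at room temperature. Nitrocefin was then added from an 800 uM solution, and hydrolysis was followed at 480 nm.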
SARS PLpro yeast: qHTS of Yeast-based Assay for SARS-CoV PLP; S. cerevisiae expressing SARS-CoV PLpro, growth rescue; Potency, µM (top dose mostly 32.9 µM), actives largely listed as activators; 0.19% of 330,000 active; AID 485353, 2010; calls by dose curve; further: nearly all actives have a fitted effect of over 55% in size
AmpC inh detg: qHTS Inhibitors of AmpC Beta-Lactamase (assay with detergent); AmpC hydrolysis of nitrocefin, absorbance 480 nm, 0.01% Triton; Potency, µM (top dose mostly 114 µM), actives largely listed as inhibitors; 0.041% of 370,000 active; AID 485294, 2010; further: nearly all actives have a fitted effect of over 25% in size
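AmpC (5.3 nM in the dispensed reagent) in 20 mM phosphate pH 7.0 with 0.01% (detergent screen) or 0.0001% Triton X-100 was preincubated with compounds for 15 min at room temperature. Nitrocefin was then added from an 800 uM solution, and hydrolysis was followed at 480 nm.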
Pf growth 96h: Primary qHTS for delayed death inhibitors of the malarial parasite plastid, 96 hour incubation; 6.9% of 320,000 active; P. falciparum luciferase reporter growth, 96 h; AID 504834, 2011; Potency, µM (highest dose often 28.7 µM), hits mostly inhibitors
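Compounds incubated with erythrocytes infected by luciferase-expressing P. falciparum (2% hematocrit, 0.05% parasitemia final) for 96 hours, 37 C in 5% CO2. Growth inhibition scored as decreased luciferase luminescence.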
Numbers stand for hits; i = inactive; ? = inconclusive; nt = no result given; [ ] = dose if it differs, or a comment. Rows were chosen to be rich in hits. Some 12% of all compounds tested hit in one or more screens of this group. Unless noted, the call rests on the fitted dose curve; in most records, active means well fitted curve in the direction sought with a large enough effect; inconclusive means small, poorly fitted or top-dose-only effect, or another doubt; inactive means no such curve, though single readings can be large; an effect the other way counts as inactive or inconclusive.

SMILES	Sm TGR block	Pf growth 48h	AmpC inh no detg	SARS PLpro yeast	AmpC inh detg	Pf growth 96h
CCc1nnc(NC(=O)c2ccc3ncsc3c2)s1	i	i	i	i	i	i
O=C(NC1CC1)C1=C[C@@H](c2csc3ccccc23)C[C@@H](OCc2ccc(CO)cc2)O1	i	?	i	i	i	13.1µM
O=C(COc1ccc(S(=O)(=O)NCc2ccccc2)cc1)NCc1cccnc1	i	i	i	i	i	i
C=C(C)CSc1nc2sc3c(c2c(=O)n1-c1ccc(OC)cc1)CCN(C)C3	i	1.9µM	i	i	i	1µM
CC(C)N=C(Nc1ccccc1)c1cccnc1	i	i	i	i	i	i
Cc1cccc(C)c1NC(=O)CSc1nnc(-c2ccco2)c(-c2ccco2)n1	1.78µM	i	i	i	i	i
Cc1ccc(Cl)cc1N1CCN(Cc2cc3c(cc2O)CCC3)CC1	i	nt	i	i	i	0.15µM
Cc1ccc(Cl)cc1NC(=O)N1CCC(CN2CCCCCC2)CC1	?	nt	nt	nt	i	nt
CCCCCc1nc2ccccc2c(=O)n1-c1ccc(Cl)cc1[N+](=O)[O-]	i	4.7µM	i	i	i	13µM
COc1ccccc1-c1noc(CSc2nnc(Cc3ccccc3)n2-c2ccc(C)c(C)c2)n1	i	nt	nt	nt	i	nt
Cc1ccc(C(OCC(O)CNCc2ccc(F)cc2)c2ccccc2)cc1 (configuration not stated)	i	nt	i	i	i	4.7µM
CCSc1nc2sc3c(c2c(=O)n1-c1ccc(OC)cc1)CCN(C)C3	i	?	i	i	i	?
COc1cc2ncnc(Nc3ccc(F)c(Cl)c3)c2cc1OCCCN1CCOCC1	nt	0.54µM	nt	nt	nt	nt
CCN(Cc1ccccc1)C(=O)c1ccc(CS(=O)c2ccccc2C)o1 (configuration not stated)	14µM	i	i	i	i	i
CC(C)N(Cc1ccccc1)C(=O)COC(=O)C1CCN(c2ccc(C(F)(F)F)cn2)CC1	?	i	i	i	i	i
COc1ccc(-n2nccc2-c2nn(-c3cccc(OC)c3)c(=O)n(C)c2=O)cc1	i	nt	i	i	i	i
CC(NC(=O)c1ccco1)C(c1cccs1)N1CCN(c2ccc(F)cc2)CC1 (configuration not stated)	i	7.38µM	i	i	i	nt
COc1ccccc1C(=O)N/C(=C\c1ccccc1)C(=O)NC(C)C(=O)O (configuration not stated)	i	i	i	i	i	9.3µM
COc1ccc(-n2c(/C=C/c3ccc(O)c(OC)c3)nc3ccccc3c2=O)cc1	i	?	i	i	i	i
CCCCCCCn1c(=N)n(CC(=O)c2ccco2)c2ccccc21	i	nt	i	i	i	12µM
Cc1cc2c(n1-c1ccc(C(=O)NCC(C)c3ccccc3)cc1)CCCC2 (configuration not stated)	?	nt	nt	nt	i	nt
CC(C)c1ccc(C2/C(=C(/O)c3ccc(F)cc3)C(=O)C(=O)N2CCCN2CCOCC2)cc1 (configuration not stated)	?	i	i	i	i	i
Cc1ccnc(NS(=O)(=O)c2ccc3ccccc3c2)n1	i	i	i	i	i	i
O=C(/C=C/c1ccco1)Nc1cccnc1Cl	5.62µM	i	i	i	i	i
Cn1nnnc1SCC1=C(C(=O)O)N2C(=O)[C@@H](NC(=O)[C@H](O)c3ccccc3)[C@H]2SC1	i	i	i	i	i	i
SMILES	Sm TGR block	Pf growth 48h	AmpC inh no detg	SARS PLpro yeast	AmpC inh detg	Pf growth 96h
CC(C)c1ccc(NC(=O)N2CCN(S(=O)(=O)c3ccccc3)CC2)cc1	nt	?	i	i	?	i[5.75 µM]
COC(=O)N1C(=O)[C@](c2ccccc2)(C2CCCC2)N1C(=O)OC	20µM	i	i	i	i	i
FC(F)(F)c1n[nH]c(=S)n1/N=C/c1ccco1	i	i	i	i	i	i
COc1cc(C(=O)N2CCC(NC(=O)C(Cc3ccccc3)NC(C)=O)CC2)cc(OC)c1OC (configuration not stated)	i	?	i	i	?	12µM
COc1ccc(-n2nnc3c(SCC(=O)c4ccccc4)ncnc32)cc1	i	i	i	i	i	1.85µM
CC(C)(C)C(=O)N1CCN(c2ccnc3cc(Cl)ccc23)CC1	i	?	i	i	i	i
O=C(c1ccc(Cl)cc1)C1CCCN(Cc2cccc3cccnc23)C1 (configuration not stated)	i	9.3µM	i	i	i	i
CCCCc1nc2ccccc2c(=O)n1-c1ccccc1O	i	?	i	i	i	?
O=C(NC(=S)Nc1cc(C(F)(F)F)ccc1N1CCOCC1)c1ccco1	11µM	?	i	i	i	?
Cn1c(=O)c2nc(Cl)c(-c3ccccc3)nc2n(C)c1=O	i	4.15µM	i	i	i	?
Cc1ccc(/C=C2\SC(=S)N(CCCC(=O)Nc3ccccc3C(=O)O)C2=O)cc1	i	i	i	i	i	?
O=C(Nc1cccnc1)c1ccc(Br)c(S(=O)(=O)N2CCCC2)c1	i	13µM	i	i	i	?
Nc1nonc1-n1nnc(C(=O)N/N=C/c2ccccc2Cl)c1CN1CCOCC1	i	i	i	?	i	i
CC(C)(C)C(=O)CSc1nc2c(c(-c3cccs3)c1C#N)CCC2	i	?	i	i	i	?
Cc1ccc(C)c(NCC(O)c2ccccc2)c1 (configuration not stated)	nt	i	i	i	i	i
CCN(Cc1ccccc1)C(c1cccc(C#N)c1)c1nnnn1C(C)(C)C (configuration not stated)	i	10µM	i	i	i	?
COc1ccccc1-n1cc(C(=O)c2cc(Cl)ccc2O)cc(C#N)c1=O	i	?	i	i	i	?
CCSc1ncc(Cl)c(C(=O)Nc2ccc(S(N)(=O)=O)cc2)n1	i	i	i	i	i	9.28µM

Bioassay records (PubChem)
